This is an account of results in PubChem BioAssay (Tox21).

The nature of assay [1]: qHTS assay to identify small molecule agonists of the estrogen related receptor signaling pathway with the pleiotropic PPARgamma coactivator (PGC) from Tox21 10K library (AID 1224842). Note: % is set by controls: 0 for no effect and ±100 for the full control effect; nearly all actives have a fitted effect of over 15% in size. In short, it runs like this:
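Luminescence from One-Glo (30 min, room temperature) measured after PGC/ERR cells had 18 h at 37 C with pinned compound (23 nL in DMSO). Cells had been seeded at 2,000 per well and pre-incubated 6 h.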
(In qHTS, concentration-response curves come from the screen itself.)

Assay [2] is described as follows: qHTS assay to identify small molecule agonists of the AP-1 signaling pathway - cell viability counter screen (AID 1159525; calls by dose curve; note: nearly all actives have a fitted effect of over 55% in size; note: potency is the fitted concentration of half-maximal effect). In a few lines: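 Intracellular ATP by Cell Titer Glo luminescence (30 min, RT) in the same ME-180 AP-1-bla wells after the 5 h compound exposure at 37 °C. Normalised to tetra n-octyl ammonium bromide and DMSO controls.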
The nature of assay [3]: qHTS RealTime-Glo MT Cell Viability Assay in HepG2 cells - 40 hour (AID 1224870). Note: % is set by controls: 0 for no effect and ±100 for the full control effect; nearly all actives have a fitted effect of over 50% in size. In short, it runs like this:
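Real-time viability: cells seeded at 600 per well together with NanoLuc and cell-permeant prosubstrate, compounds added after 5 h incubation. Luminescence tracked at 0, 8, 16, 24, 32 and 40 h of exposure.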

A short description of assay [4]: A CellTox Green Cytotoxicity Assay to monitor cytotoxicity in HEK293 cells - 40 hour (AID 1224871). Note: nearly all actives have a fitted effect of over 45% in size. Note: potency is the fitted concentration of half-maximal effect. In a few lines: (§1)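 Fluorescence from a DNA-binding dye excluded by viable cells was measured repeatedly in the same HEK293 wells (600 cells/well) during continuous compound exposure at 37 C. Each assay gives one read point: 0, 8, 16, 24, 32 or 40 h.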
Assay [5] is described as follows: A CellTox Green Cytotoxicity Assay to monitor cytotoxicity in HepG2 cells - 16 hour (AID 1224876). Note: % is set by controls: 0 for no effect and ±100 for the full control effect; nearly all actives have a fitted effect of over 45% in size. In short, it runs like this:
(§2)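 Real-time cytotoxicity: fluorescence of a cell-impermeant cyanine dye binding DNA of dead HepG2 cells, measured repeatedly (0–40 h) during compound exposure at 37 C. Cells seeded 600/well with reagent, dosed after 5 h.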

Assay [6] is described as follows: qHTS RealTime-Glo MT Cell Viability Assay in HepG2 cells - 32 hour (AID 1224877). Note: % is set by controls: 0 for no effect and ±100 for the full control effect; nearly all actives have a fitted effect of over 55% in size. In short, it runs like this: (§3)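 HepG2 cells (600/well) were dispensed with RealTime-Glo reagents, incubated 5 h at 37 °C, then treated with compounds in DMSO for up to 40 h. Nonlytic NanoLuc luminescence reflecting viable cells was read at each stated time point.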
Assay [7] in a line: A CellTox Green Cytotoxicity Assay to monitor cytotoxicity in HEK293 cells - 16 hour (AID 1224888). Note: nearly all actives have a fitted effect of over 35% in size. Note: potency is the fitted concentration of half-maximal effect. In a few lines:
as §1

The nature of assay [8]: qHTS RealTime-Glo MT Cell Viability Assay in HepG2 cells - 0 hour (AID 1224889). Note: % is set by controls: 0 for no effect and ±100 for the full control effect; nearly all actives have a fitted effect of over 50% in size. In a few lines:
as §3

A short description of assay [9]: A CellTox Green Cytotoxicity Assay to monitor cytotoxicity in HepG2 cells - 8 hour (AID 1224890). Note: nearly all actives have a fitted effect of over 45% in size. Note: potency is the fitted concentration of half-maximal effect. In a few lines: as §2
The nature of assay [10]: qHTS assay to identify small molecule antagonists of the androgen receptor (AR) signaling pathway using the MDA cell line in the presence of 0.5 nM R1881 - cell viability counter screen (AID 1259242). Note: % is set by controls: 0 for no effect and ±100 for the full control effect; nearly all actives have a fitted effect of over 45% in size. In a few lines: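 Live-cell protease activity was measured by CellTiter-Fluor fluorescence after 30 min. Before that, MDA-kb2 MMTV-luciferase cells had 16 hr at 37C without CO2, exposed to test compounds and 0.5 nM R1881 final.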

Assay [11] is described as follows: qHTS assay to identify small molecule HDAC inhibitors - cell viability counter screen (AID 1259365). Note: series mostly up to about 92 µM; % is set by controls: 0 for no effect and ±100 for the full control effect; nearly all actives have a fitted effect of over 50% in size. In short, it runs like this:
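Luminescence from CellTiter-Glo, developed 30min at room temperature, reports viability of wild-type HCT-116 cells treated 2hr with compounds at 37 C and 5% CO2 after overnight plating.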

A short description of assay [12]: qHTS assay to identify small molecule antagonists of the sonic hedgehog signaling (Shh) pathway (AID 1259369; calls by dose curve; note: nearly all actives have a fitted effect of over 45% in size; note: potency is the fitted concentration of half-maximal effect). In a few lines:
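Antagonist mode: compound added to 3T3 Gli1-Luc cells followed by conditioned-medium stimulation, 24 h at 37 C, 5% CO2. Inhibition taken as loss of Gli1-driven luciferase luminescence.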

The nature of assay [13]: qHTS assay to identify small molecule agonists or antagonists of the thyroid stimulating hormone receptor (TSHR) signaling pathway - wild type cell line counter screen (AID 1259384; calls by dose curve; note: % is set by controls: 0 for no effect and ±100 for the full control effect). In short, it runs like this: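 Counter screen in untransfected Hek293: compounds (15-point titration, triplicate) plus phosphodiesterase inhibitor Ro20-1724 added after 18 h plating; 30 min RT. Intracellular cAMP via competitive d2/cryptate immunoassay, 1 h incubation.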

A short description of assay [14]: qHTS assay to identify small molecule agonists of the estrogen receptor alpha (ER-alpha) signaling pathway in the presence of an antagonist - cell viability counter screen (AID 1259386). Note: nearly all actives have a fitted effect of over 30% in size. Note: potency is the fitted concentration of half-maximal effect. In a few lines:
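Compounds tested at 15 concentrations for 22 h at 37C alongside 10.0nM (final) ICI-182,780 antagonist, in VM7Luc4E2 cells grown in phenol red-free, charcoal-stripped medium. Viability read by CellTiter-Fluor fluorescence after 1 h reagent incubation.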

Assay [15] in a line: qHTS assay to identify small molecule agonists of the TGF-beta/Smad signaling pathway - cell viability counter screen (AID 1346829). In a few lines: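 SBE-bla HEK 293T cells plated overnight, compound exposure 5 hr at 37 C. Viability read in the same wells by CellTiter-Glo luminescence after 30 min at room temperature, following the beta-lactamase read.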
Assay [16] in a line: qHTS assay to identify small molecule agonists of the TGF-beta/Smad signaling pathway (AID 1346859; active = well fitted activation curve with a large enough effect in the signal ratio in the repeat runs, not every such curve was filed as active; the % refers to the signal ratio; note: series mostly up to about 77 µM; % is set by controls: 0 for no effect and ±100 for the full control effect). In a few lines:
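SBE-bla HEK 293T, 4,000 cells/well, plated o/n; cpd in DMSO, 5 hr, 37 C/5% CO2; B/G FRET substrate 2 hr RT; ex 405, em 460/530 nm.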

In assay [17] the target is Voltage-gated inwardly rectifying potassium channel KCNH2 (Homo sapiens) (UniProt Q12809). The assay is described as follows: Human Ether-a-go-go-Related Gene (hERG) channel small molecule antagonists: fluorescence cell-based qHTS assay (AID 1671200). Note: nearly all actives have a fitted effect of over 50% in size. Note: potency is the fitted concentration of half-maximal effect. In a few lines: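 Channel function was assessed by thallium flux. Cells seeded the previous day and kept at 37 C took up FluxOR II dye over 1 h in the dark at room temperature, then sat another 10 min before stimulation.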
Voltage-gated inwardly rectifying potassium channel KCNH2 (Homo sapiens), sequence (Q12809 whole entry, looked up): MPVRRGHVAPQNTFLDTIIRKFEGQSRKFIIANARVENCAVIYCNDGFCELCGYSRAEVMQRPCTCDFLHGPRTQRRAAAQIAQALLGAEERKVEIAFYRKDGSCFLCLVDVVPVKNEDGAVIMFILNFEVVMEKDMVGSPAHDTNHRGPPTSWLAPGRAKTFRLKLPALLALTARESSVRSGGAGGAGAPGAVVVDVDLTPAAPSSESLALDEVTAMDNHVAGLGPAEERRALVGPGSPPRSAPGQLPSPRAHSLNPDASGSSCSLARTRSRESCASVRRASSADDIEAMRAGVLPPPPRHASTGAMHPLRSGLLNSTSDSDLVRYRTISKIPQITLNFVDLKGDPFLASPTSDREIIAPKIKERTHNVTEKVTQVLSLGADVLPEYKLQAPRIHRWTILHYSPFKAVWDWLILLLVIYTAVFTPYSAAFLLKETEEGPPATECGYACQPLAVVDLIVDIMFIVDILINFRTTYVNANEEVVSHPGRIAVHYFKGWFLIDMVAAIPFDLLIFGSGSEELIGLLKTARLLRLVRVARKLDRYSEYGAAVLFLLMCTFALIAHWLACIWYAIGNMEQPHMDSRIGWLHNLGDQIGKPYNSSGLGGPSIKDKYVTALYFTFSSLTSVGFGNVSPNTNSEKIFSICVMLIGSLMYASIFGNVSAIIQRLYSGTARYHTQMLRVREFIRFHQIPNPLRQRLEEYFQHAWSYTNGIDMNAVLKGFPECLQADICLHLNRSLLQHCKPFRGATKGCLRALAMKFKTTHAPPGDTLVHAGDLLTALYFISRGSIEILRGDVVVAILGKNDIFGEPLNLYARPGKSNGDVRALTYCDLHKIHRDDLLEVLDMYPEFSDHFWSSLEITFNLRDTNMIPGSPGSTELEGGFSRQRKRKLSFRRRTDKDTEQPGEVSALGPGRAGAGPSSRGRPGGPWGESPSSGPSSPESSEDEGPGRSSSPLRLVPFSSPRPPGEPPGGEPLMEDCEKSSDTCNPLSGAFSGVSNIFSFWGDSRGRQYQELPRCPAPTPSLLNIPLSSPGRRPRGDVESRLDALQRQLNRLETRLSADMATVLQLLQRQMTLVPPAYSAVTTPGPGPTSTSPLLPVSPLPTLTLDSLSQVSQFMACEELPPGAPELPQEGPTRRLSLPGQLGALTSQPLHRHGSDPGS
In general terms: Block of hERG is tested as a sign of cardiac risk.

Assay [18] in a line: qHTS RealTime-Glo MT Cell Viability Assay in HEK293 cells - 40 hour (AID 1224874). For max response: % is set by controls: 0 for no effect and ±100 for the full control effect. Note: nearly all actives have a fitted effect of over 50% in size. Note: potency is the fitted concentration of half-maximal effect. Particulars: RealTime-Glo luminescence; max response: hits give low values. In a few lines: (§4)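 Luminescence, which tracks viable cell number through reduction of the prosubstrate to a NanoLuc substrate, was read over continuous 37 C culture. Cells (600/well) were premixed with reagent and rested 5 h before 23 nL of compound in DMSO was pinned.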

A short description of assay [19]: qHTS RealTime-Glo MT Cell Viability Assay in HEK293 cells - 0 hour (AID 1224880). In a few lines:
as §4

Assay [20] is described as follows: qHTS assay to identify small molecule antagonists of the TGF-beta/Smad signaling pathway - cell viability counter screen (AID 1346824). In a few lines: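 Cytotoxicity counter-screen run in the same wells as the beta-lactamase Smad reporter read: CellTiter-Glo luminescence after 30 min at room temperature. HEK 293T SBE-bla cells had 5 hr compound exposure at 37 C with TGF-beta1 (0.25 ng/mL stock).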

Unmarked numbers belong to inactive results. Results filed as inconclusive are left out. Calls of active or inactive are those of the source. Unless noted, calls come from the whole dose curve; as a rule, active = well fitted curve in the direction sought with a large enough effect in the repeat runs; inconclusive = weak or mixed curves; inactive = no such curve, though single readings can be large; an effect the other way counts as inactive or inconclusive.

As for `CCCCC(CC)COC(=O)c1ccc(C(=O)OCC(CC)CCCC)cc1` (stereo not given), the Potency entry in assay [1] is “inactive”.
As for `OC(Cc1ccccc1Cl)(Cn1[nH]cnc1=S)C1(Cl)CC1` (stereo not given), the Potency result in assay [2], in assay [3], in assay [4], in assay [5], in [6] and in [7] was “inactive” in each case. Also, the Potency result in [8], in assay [9], in assay [10], in assay [14] and in [17] was “inactive” in each case. Also, the compound was classed as inactive in assay [11], in assay [13], in assay [15] and in assay [16]. The Potency in assay [12] is 38.6 µM (active).
On to `Cc1nnc2n1-c1sc(CCc3ccc(CC(C)C)cc3)cc1C(c1ccccc1Cl)=NC2C` (stereo not given), for which the Potency in assay [2] is 26.8 µM (active); in [4], 23.9 µM (active); in assay [18] it was 9.52 µM (active); in assay [12], 21.1 µM (active); in assay [17], 15.1 µM (active). The Potency result in assay [1], in assay [5], in assay [7], in assay [8] and in assay [9] was “inactive” throughout. Besides, the compound was classed as inactive in assay [11] and in assay [13].
As for `CCN(CC)C(=O)Cl`, the Potency result in [2], in assay [1], in [3], in assay [4], in assay [5] and in assay [6] was “inactive” in each case. For the same compound, the Potency result in assay [7], in assay [8], in [9], in assay [10], in [12] and in [14] was “inactive” each time. For the same compound, the Potency result in assay [20] and in assay [17] was “inactive” each time. The max response in assay [18] is 13.5%. For the same compound, the outcome in [19], in assay [11], in assay [13], in assay [15] and in assay [16] was inactive.
Regarding `Nc1ccc([N+](=O)[O-])cc1`, the Potency is 38.9 µM (active) in assay [2]; 38.9 µM (active) in [4]; 38.9 µM (active) in [18]; 43.6 µM (active) in [9]; 27.3 µM (active) in [12]; 27.3 µM (active) in assay [14]. For the same compound, the Potency result in assay [3], in assay [6], in [8] and in assay [20] was “inactive” throughout. Also, the call in assay [19], in assay [11], in [13], in assay [15] and in [16] was inactive.
For `O=[N+]([O-])c1cc(C(F)(F)F)ccc1Cl`, in [1], the Potency entry was “inactive”.
Regarding `O=[N+]([O-])c1c(Cl)c(Cl)cc(Cl)c1Cl`, the Potency entry in [2], in [1], in [3], in assay [6], in [8] and in assay [9] was “inactive” each time. For the same compound, the Potency result in [10], in [12], in assay [14], in [20] and in [17] was “inactive” in each case. In addition, the Potency in assay [4] and in [7] was 49 µM (active) in each case. In addition, in assay [18], the max response was 0.554%. Besides, the compound was classed as inactive in assay [19], in assay [11], in assay [13] and in [15].
In the case of `ClC(Cl)=C(c1ccc(Cl)cc1)c1ccccc1Cl`, the Potency result in assay [2], in assay [3], in [5], in assay [6], in assay [7] and in assay [8] was “inactive” throughout. Besides, the Potency result in assay [9], in assay [10], in assay [12], in assay [14] and in assay [20] was “inactive” in each case. The result in [19], in assay [11], in assay [13] and in [15] was inactive. Besides, the Potency in assay [17] was 21.9 µM (active).
Turning to `Cc1cc(C(C)(C)c2ccc(O)c(C)c2)ccc1O`, the Potency result in assay [2], in [1], in assay [3], in assay [5], in assay [6] and in assay [8] was “inactive” in each case. The Potency result in assay [9] and in assay [20] was “inactive” each time. For the same compound, the Potency in assay [18] was 20.8 µM (active); in assay [12], 16.4 µM (active). Also, the result in assay [19], in assay [11], in assay [13], in assay [15] and in assay [16] was inactive.
Regarding `Nc1ccc(Cl)cc1[N+](=O)[O-]`, the Potency entry in assay [1] is “inactive”.
